# LDHA inh – blocks human lactate dehydrogenase A | purified LDHA, NADH/diaphorase-resazurin fluorescence; stronger effect = lower value | AID 1347041 | activity change, % (values are at about 110 or 230 µM) | 480,000 tested, 0.15% active | P00338; in the data active means activity change below about -30%; inconclusive means mostly about -25% to -30%;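 further: plate controls were DMSO wells for no effect and wells without enzyme for full effect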
#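 Remaining NADH was detected by diaphorase (0.133 mg/mL) converting 37 µM resazurin to fluorescent resorufin, read at 0 and 20 minutes. The preceding 5-minute room-temperature reaction used 2 nM LDHA, 0.2 mM sodium pyruvate and 0.06 mM NADH at pH 7.4.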
# HEK293 tox – cytotoxicity in counter-screen for GLP-1R inverse agonists. HEK293 cAMP-luciferase reporter cells, luminescence, 24 h. Potency, µM (doses to about 38.3 µM), without a hit: top-dose activity change, negative = inhibition, most hits filed as inhibitors. 410,000 tested, 0.13% active;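 further: loss of luciferase light is scored as toxicity; potency means the concentration at half of the fitted maximal effect; on the % scale 0 is the no-effect control and ±100 the full control effect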
#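 Cells in DMEM/10% Nu serum/1% pen-strep, 1536-well format. Pre-incubated 12 h, dosed with 23 nL compound, incubated a further 24 h. Luciferase detection, 12 min at room temp, luminescence.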
# GLP-1R inv ag – acts as inverse agonist at human GLP-1 receptor; 410,000 tested, 1.6% active; AID 624417; HEK293 GLP-1R CRE-luciferase, luminescence, 24 h; GLP-1R form is constitutively active; Potency, µM (top dose mostly 38.3 µM), for the others: at the top dose activity change, negative = inhibition, most hits filed as inhibitors; further: potency means the concentration at half of the fitted maximal effect; on the % scale 0 is the no-effect control and ±100 the full control effect; nearly all actives have a fitted effect of over 55% in size
# Target sequence (P43220 whole entry, looked up): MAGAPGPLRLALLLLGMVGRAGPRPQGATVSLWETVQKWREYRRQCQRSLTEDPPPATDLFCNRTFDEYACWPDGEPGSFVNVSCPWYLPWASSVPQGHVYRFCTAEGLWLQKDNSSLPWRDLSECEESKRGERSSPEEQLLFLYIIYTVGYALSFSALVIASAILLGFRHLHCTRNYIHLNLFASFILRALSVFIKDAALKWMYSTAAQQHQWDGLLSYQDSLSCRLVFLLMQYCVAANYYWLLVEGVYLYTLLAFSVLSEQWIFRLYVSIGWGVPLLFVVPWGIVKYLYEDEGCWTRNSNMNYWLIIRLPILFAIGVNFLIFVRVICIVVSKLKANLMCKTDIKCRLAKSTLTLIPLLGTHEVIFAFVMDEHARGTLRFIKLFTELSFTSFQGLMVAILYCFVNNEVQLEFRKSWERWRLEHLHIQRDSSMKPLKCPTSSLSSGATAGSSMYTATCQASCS
#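 Luminescence readout: a drop in cAMP-driven luciferase signal flags inverse agonism at a constitutively active GLP-1R stably expressed in HEK293. Compound exposure lasted 24 hr at 37 deg C, 5% CO2.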
# GLP-1R agonist – GLP-1 receptor (human) agonism. P43220. HEK293 GLP-1R CRE-luciferase, luminescence, 4-6 h; cells express a hypersensitive GLP-1R form. 380,000 tested, 0.007% active. Potency, µM (series often up to 45.6 µM), for the others: top-dose activation, usual class: activators; further: potency means the concentration at half of the fitted maximal effect; % of control where 0% means no effect
# PTHR1 agonist – agonists of human PTHR1 parathyroid hormone receptor | AID 743266 | Potency, µM (titrated, usually from 115 µM), for inactives: at the top dose activation, most hits filed as activators | Q03431 | HEK293 GP2 PTHR1 cells, GloSensor cAMP luminescence, 1 h | 410,000 tested, 0.075% active; further: potency means the concentration at half of the fitted maximal effect; nearly all actives have a fitted effect of over 55% in size
#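 HEK-293-derived GP2 cells expressing PTHR1 and a GloSensor cAMP reporter, 3,000/well, plated overnight, given luciferin plus IBMX (each 0.5 mM as added) for 1 h at 37 °C, then compound for 1 h at 37 °C. Luminescence was read after 15 min at room temperature.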
# mIDH1 inhibitor – human IDH1 R132H inhibition; O75874; IDH1-R132H enzyme, NADPH consumption, diaphorase/resazurin fluorescence; Potency, µM (series often up to 76.6 µM), for the others: top-dose activity change, negative = inhibition, most hits filed as inhibitors; 390,000 tested, 0.093% active; further: potency means the concentration at half of the fitted maximal effect; on the % scale 0 is the no-effect control and ±100 the full control effect; nearly all actives have a fitted effect of over 65% in size
#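 IDH1-R132H (0.5 ug/mL) preincubated 30 min with compound, then NADPH (0.016 mM) and alpha-KG (2 mM) added; 80 min at RT, pH 7.5. Remaining NADPH coupled via diaphorase/resazurin to fluorescence (540/590 nm); concentration-response curves normalized to no-enzyme control.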
# * = called active by the depositor; i = inactive; ? = inconclusive; nt = no result shown; [ ] = remark or other dose. A selection: hits, their analogues and other compounds. The true share with any hit is near 1.7%. Unless noted, the call rests on the fitted dose curve; in most records, active means well fitted curve in the direction sought with a large enough effect; inconclusive means small, poorly fitted or top-dose-only effect, or another doubt; inactive means no such curve, though single readings can be large; an effect the other way counts as inactive or inconclusive.
SMILES,LDHA inh,HEK293 tox,GLP-1R inv ag,GLP-1R agonist,PTHR1 agonist,mIDH1 inhibitor
COc1ccc2[nH]c3c(c2c1)CCN(C(=O)c1cccc(Cl)c1)C3c1ccc(F)cc1 (stereo unspecified),-5,2%,4.5µM*,0%,-3%,0%
CC(=O)N1CCC(C(=O)NCC2(c3ccc(F)cc3)CCC2)CC1,-5,nt,nt,nt,nt,nt
Cc1cccc(/C=N/Nc2ccc(S(=O)(=O)Nc3cccc(Cl)c3)cc2[N+](=O)[O-])c1,-11,nt,nt,nt,nt,nt
Fc1ccc(Nc2c3c(nc4ccccc24)CCC3)cc1,0,-29%,?,0%,-33%,6%
Cc1ccsc1/C=N/Nc1ccc(C(=O)O)cc1,-2,2%,?,-8%,-46%,-2%
O=C(NC1(C(F)(F)F)N=C(c2ccccc2)N(Cc2ccco2)C1=O)c1ccccc1 (stereo unspecified),4,nt,nt,nt,nt,nt
CCc1ccc2nc(N/C(N)=N/S(=O)(=O)c3ccc(C)cc3)nc(C)c2c1,-3,nt,nt,nt,nt,nt
O=C(CNC(=S)N(CCCN1CCOCC1)Cc1cccs1)NCc1ccccc1,-9,-5%,-9%,6%,-21%,-4%
C/C(=N\NC(=O)c1ccccc1OCc1ccc(F)cc1)c1ccccn1,-12,?,5µM*,15%,i,-3%
CCOC(=O)c1c(NC(=O)C(C)NCc2ccco2)sc2c1CCC(C)C2 (stereo unspecified),-9,?,4µM*,14%,i,1%
O=C(CCN1CCCC1)Nc1cccc(Br)c1,-7,14%,-11%,-2%,-10%[57.5 µM],1%
CC(C)c1ccc(NC(=O)C(c2ccc3c(c2)OCO3)N2CCCCC2)cc1 (stereo unspecified),-3,-17%,4µM*,-3%,-16%,13%
CC(=O)N(C)c1ccc(NC(=O)CCC2CCCC2)cc1,12,nt,nt,nt,nt,nt
CC1=C(C(=O)N(CC(=O)NCc2ccc(C)cc2)c2ccc(Cl)cc2)SCCO1,6,nt,nt,nt,nt,nt
Cc1cc(C(=O)OCC(=O)Nc2ccccc2C(C)C)c2ccccc2n1,-40*,nt,nt,nt,nt,nt
CC(C)(C)C1CCc2c(sc(NC(=O)c3cccs3)c2C(=O)N2CCCCC2)C1 (stereo unspecified),-2,0%,3.5µM*,-15%,i,1%
CCN1CCN(CCOc2cccc(Cl)c2Cl)CC1,-36*,9%,?,0%,i,5%
OCCn1c(-c2ccc(F)cc2)csc1=Nc1ccccc1,-3,-6%,?,2%,-35%,8%
COc1ccc(S(=O)(=O)Cc2nnnn2-c2ccc(F)cc2)cc1,8,nt,nt,nt,nt,nt
CC(C)C(CNC(=O)Cc1n[nH]c(=O)c2ccccc12)N1CCOCC1 (stereo unspecified),6,nt,nt,nt,nt,nt
COc1ccc(-c2[nH]c3ccccc3c2SCCNC(=O)c2cc3ccccc3oc2=O)cc1,-7,-16%,?,-2%,i,7%
Cc1ccc(CNC(=O)Cc2c(C)c3c(cc(C)c4c(C)coc43)oc2=O)cc1,-5,8%,6%,nt,16µM*,-3%
COc1ccc(Cl)cc1NC(=O)CN1C(=O)C(C)(C)c2cc(S(=O)(=O)N3CCCCC3)ccc21,0,-20%,11µM*,nt,i,18%
COc1cccc(CCN2CCC(CNS(=O)(=O)c3cc(-c4cc(C)no4)ccc3C)CC2)c1,-1,?,4.5µM*,-9%,-88%,-1%
Cc1ccc(-c2nc3ccc(C)cc3c(C(=O)O)c2C)cc1,0,nt,nt,nt,nt,nt
SMILES,LDHA inh,HEK293 tox,GLP-1R inv ag,GLP-1R agonist,PTHR1 agonist,mIDH1 inhibitor
COc1ccccc1N1CCN(C(=O)c2cc(-c3ccc(F)cc3)[nH]c2C)CC1,-4,?,11µM*,0%,-25%,1%
CC(=O)c1c(C)[nH]c(C(=O)Nc2ccc(C)c(S(=O)(=O)N(C)C)c2)c1C,1,-1%,-5%,1%,-39%,4%
COc1ccc(-c2nc(NC(=O)c3[nH]c(C)c(C(C)=O)c3C)sc2C)cc1,-5,-2%,13µM*,7%,-20%,3%
O=C(CCN1CCN(c2ccccc2)CC1)Nc1cccc(Br)c1,-1,14%,11µM*,0%,-20%,14%
Cc1cccc(C(C)C)c1NC(=O)C1CCCC1,-9,nt,nt,nt,nt,nt
CC1=CC(C)C(/C=N/N=C(N)N)C(C)C1 (stereo unspecified),-7,11%,8.9µM*,-1%,i,1%
Cc1cc(Br)cc2c(C(=O)NC3CCCCC3)cc(-c3ccccc3)nc12,-9,nt,nt,nt,nt,nt
CCCNc1c(NC(=O)Nc2ccc(OC)c(OC)c2)c(=O)oc2ccccc12,4,nt,nt,nt,nt,nt
COc1ccc(CNC(=O)C(c2ccc(C)o2)N(Cc2cccs2)C(=O)Cc2cccs2)cc1 (stereo unspecified),0,?,8.9µM*,-6%,i,5%
CCN(CC(=O)Nc1ccccc1C(F)(F)F)C(=O)CCOc1ccccc1C,4,-3%,?,5%,i,13%
Cn1c(C=O)ccc1-c1ccc(F)cc1,2,nt,nt,nt,nt,nt
C=CCNC(=O)c1onc(CSc2ccc(Cl)cc2)c1C(=O)O,0,-4%,2.2µM*,-1%,-5%,0%
COc1ccc(OC)c(C(=O)/C=C/c2cccs2)c1,10,nt,nt,nt,nt,nt
Cc1cc(C(=O)NNc2ccc(F)cc2)no1,0,?,5µM*,1%,-53%,-1%
COc1ccc(F)c(CN2CCC(CO)(Cc3cccc(C(F)(F)F)c3)CC2)c1,-3,-3%,?,11%,-6%,4%
CC(=O)c1c(C)[nH]c(C(=O)Nc2nc(C)cs2)c1C,-3,-2%,2.2µM*,-1%,-32%,8%

# Assay outcomes: PubChem, National Center for Advancing Translational Sciences (NCATS)
